We go through 20 compounds from PubChem BioAssay.

Assay [1] in a line: antimalarial activity against Dd2 strain (AID 2302;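 active = growth inhibition above 50% at the single 2 µM test dose, taken to imply half-maximal potency below 2 µM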;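 also: 0% = DMSO untreated growth and 100% = chloroquine plus artemisinin killed control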). The conditions noted are these: P. falciparum Dd2 in RBCs, LDH growth readout, 72 h; at 2 µM; active compounds read high.
Assay [2] is described as follows: HepG2 cytotoxicity, primary screen, cytotoxicity control for P. falciparum antimalarial project, cell-based, ATP luminescence (AID 2303;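 active = inhibition above 50%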;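 also: 0% = DMSO wells and 100% = digitonin-killed cells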). The conditions noted are these: HepG2 viability, 24-48 h, at 10 µM, active compounds read high.
For assay [3], the target named is L-lactate dehydrogenase (Plasmodium falciparum (isolate CDC / Honduras)) (UniProt Q27743). Briefly: PfLDH activity inhibition – cell lysate, 3D7 strain, counter-screen for P. falciparum growth inhibition project (AID 2304).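 Also: 0% = vehicle and 100% = reference inhibitor.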 The conditions noted are these: P. falciparum 3D7 crude extract, LDH APAD/NBT absorbance; at 2 µM; active compounds read high. On the technique in general: The purpose of a counterscreen is to sort out artefacts and off-target activity.
Sequence of L-lactate dehydrogenase (Plasmodium falciparum (isolate CDC / Honduras)) (Q27743 whole entry, looked up): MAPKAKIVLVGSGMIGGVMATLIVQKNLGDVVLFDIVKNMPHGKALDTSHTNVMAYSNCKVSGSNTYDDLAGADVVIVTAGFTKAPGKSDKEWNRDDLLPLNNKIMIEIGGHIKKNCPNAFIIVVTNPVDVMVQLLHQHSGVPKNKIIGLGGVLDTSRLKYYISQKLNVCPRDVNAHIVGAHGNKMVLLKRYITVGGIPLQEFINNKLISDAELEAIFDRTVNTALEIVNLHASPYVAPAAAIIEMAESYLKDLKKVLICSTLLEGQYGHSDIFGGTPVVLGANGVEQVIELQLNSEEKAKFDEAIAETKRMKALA

Assay [4] can be described thus: inhibition of 3D7 malaria parasite growth – strain 3D7 (AID 2306).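 Also: 0% = DMSO wells and 100% = chloroquine plus artemisinin control wells.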 The conditions noted are these: P. falciparum 3D7 erythrocytic growth, LDH absorbance, 72 h; at 2 µM; active compounds read high.
Assay [5] concerns the target Calcium-dependent protein kinase 1 (Plasmodium falciparum (isolate 3D7)) (UniProt P62344). Nature of the assay: PfCDPK1 kinase inhibitors, biochemical, TCAMS library (AID 1159585; cut-off not given, nearly all actives have IC50 up to about 0.98 µM;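 also: inhibitors leave more ATP so luminescence rises with inhibition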). The conditions noted are these: recombinant PfCDPK1, Kinase-Glo ATP depletion luminescence. On the technique in general: Kinase-Glo measures the ATP left after a reaction by luminescence.
Assay [6] addresses Plasmodium falciparum protein kinase 6 (PK6, PF3D7_1337100) (UniProt Q8IDW1). Nature of the assay: PfPK6 kinase inhibitors, biochemical, TCAMS library (AID 1159586). The conditions noted are these: recombinant PfPK6, Kinase-Glo ATP depletion luminescence.
Assay [7] addresses Protein kinase 7 (PK7), Plasmodium falciparum 3D7 (PF3D7_0213400) (UniProt Q7YTF7). Briefly: inhibition of Plasmodium PK7 catalytic activity – biochemical, TCAMS antimalarial set, Kinase-Glo luminescence (AID 1159587). The conditions noted are these: recombinant PfPK7, Kinase-Glo ATP depletion luminescence.
Assay [8] addresses Calcium-dependent protein kinase 4 (Plasmodium falciparum (isolate 3D7)) (UniProt Q8IBS5). Nature of the assay: PfCDPK4 kinase inhibitors, biochemical, TCAMS library (AID 1159588; cut-off not given, nearly all actives have IC50 up to about 0.91 µM). The conditions noted are these: recombinant PfCDPK4, Kinase-Glo ATP depletion luminescence.

A number with no mark means an inactive call. For some of these results: Measured potencies and affinities stand elsewhere. Calls of active or inactive are those of the source. Unless noted, no rule for the calls is given here.

Sequence of Plasmodium falciparum protein kinase 6 (PK6, PF3D7_1337100) (Q8IDW1 1-305): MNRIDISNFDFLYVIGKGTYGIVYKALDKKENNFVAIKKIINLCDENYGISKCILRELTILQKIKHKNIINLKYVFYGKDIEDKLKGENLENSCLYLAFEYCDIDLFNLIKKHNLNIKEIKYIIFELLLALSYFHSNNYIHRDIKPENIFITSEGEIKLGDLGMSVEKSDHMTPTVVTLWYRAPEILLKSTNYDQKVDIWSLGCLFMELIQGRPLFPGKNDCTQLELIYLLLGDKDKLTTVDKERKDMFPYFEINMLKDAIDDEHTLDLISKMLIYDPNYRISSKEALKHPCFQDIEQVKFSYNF
Sequence of Calcium-dependent protein kinase 4 (Plasmodium falciparum (isolate 3D7)) (Q8IBS5 whole entry, looked up): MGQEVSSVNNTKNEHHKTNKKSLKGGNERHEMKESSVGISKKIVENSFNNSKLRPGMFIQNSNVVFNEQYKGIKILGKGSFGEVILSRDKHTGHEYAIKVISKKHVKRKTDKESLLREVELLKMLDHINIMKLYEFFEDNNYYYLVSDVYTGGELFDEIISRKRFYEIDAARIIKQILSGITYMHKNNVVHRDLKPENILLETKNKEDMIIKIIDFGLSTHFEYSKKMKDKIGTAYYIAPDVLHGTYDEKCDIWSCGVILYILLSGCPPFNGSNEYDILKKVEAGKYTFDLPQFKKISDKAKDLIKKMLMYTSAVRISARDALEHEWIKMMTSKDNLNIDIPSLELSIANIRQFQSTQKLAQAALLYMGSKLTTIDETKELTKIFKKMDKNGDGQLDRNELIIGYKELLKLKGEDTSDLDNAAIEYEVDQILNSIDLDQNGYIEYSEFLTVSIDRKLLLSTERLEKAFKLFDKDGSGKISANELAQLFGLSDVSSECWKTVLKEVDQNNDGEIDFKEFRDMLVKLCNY
Sequence of Calcium-dependent protein kinase 1 (Plasmodium falciparum (isolate 3D7)) (P62344 whole entry, looked up): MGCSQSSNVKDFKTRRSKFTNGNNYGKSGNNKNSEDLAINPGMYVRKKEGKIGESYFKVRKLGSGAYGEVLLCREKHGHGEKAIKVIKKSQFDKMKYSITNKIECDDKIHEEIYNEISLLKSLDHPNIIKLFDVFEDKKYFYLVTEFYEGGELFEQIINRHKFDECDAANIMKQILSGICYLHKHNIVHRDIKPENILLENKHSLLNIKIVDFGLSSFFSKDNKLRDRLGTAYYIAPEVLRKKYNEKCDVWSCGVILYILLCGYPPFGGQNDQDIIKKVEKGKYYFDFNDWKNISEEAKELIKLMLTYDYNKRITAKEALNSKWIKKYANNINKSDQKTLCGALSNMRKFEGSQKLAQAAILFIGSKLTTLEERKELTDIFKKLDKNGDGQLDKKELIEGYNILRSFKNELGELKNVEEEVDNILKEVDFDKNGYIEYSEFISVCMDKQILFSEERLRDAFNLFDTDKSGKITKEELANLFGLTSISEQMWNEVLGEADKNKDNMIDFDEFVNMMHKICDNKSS
Sequence of Protein kinase 7 (PK7), Plasmodium falciparum 3D7 (PF3D7_0213400) (Q7YTF7 1-343): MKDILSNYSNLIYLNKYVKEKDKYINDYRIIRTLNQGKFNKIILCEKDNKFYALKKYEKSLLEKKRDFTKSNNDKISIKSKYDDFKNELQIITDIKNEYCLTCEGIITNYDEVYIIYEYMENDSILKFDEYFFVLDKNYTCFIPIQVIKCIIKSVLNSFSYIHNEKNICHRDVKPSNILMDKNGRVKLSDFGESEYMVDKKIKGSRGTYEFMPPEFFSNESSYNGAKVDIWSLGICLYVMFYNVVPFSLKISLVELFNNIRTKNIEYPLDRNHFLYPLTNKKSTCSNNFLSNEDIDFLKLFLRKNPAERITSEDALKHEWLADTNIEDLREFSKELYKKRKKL

Usually inhibition stands for the drop in the measured response relative to a control, in per cent. As for `CCOC(=O)NC1=NC(C)(C)N(OCCCOc2cc(Cl)c(Cl)cc2Cl)C(NC(=O)OCC)=N1`, the growth inhibition in assay [1] is 97% (active); in assay [4], 91% (active). Besides, the inhibition in assay [2] is 63% (active); in assay [3], 5%. Further, the result in assay [5], in assay [6], in assay [7] and in assay [8] was inactive.

Regarding `Cc1nn(-c2cccc(C(F)(F)F)c2)c2sc(C(=O)NC3CCN(C(C)C)CC3)cc12`, the growth inhibition is 20% in assay [1] and 94% (active) in assay [4]. Moreover, the inhibition in assay [2] is 98% (active); in assay [3] it was -4%. Further, the outcome in assay [5], in assay [6], in assay [7] and in assay [8] was inactive.

`O=C(Nc1ccc(OC2CCN(Cc3ccc(F)cc3)CC2)c(Cl)c1)c1ccccc1`: the growth inhibition in assay [1] is 89% (active); in assay [4], 90% (active). The inhibition in assay [2] is 16%; in assay [3] it was -4%. The outcome in assay [5], in assay [6], in assay [7] and in assay [8] was inactive.

Regarding `CC(=O)C=C1CC(=O)N(C[C@@H](O)[C@H]2O[C@@H]3OC(C)(C)O[C@@H]3[C@H]2O)c2ccccc2N1`, the growth inhibition was 2% in assay [1] and 90% (active) in assay [4]. Further, the inhibition in assay [2] is -8%; in assay [3] it was 3%. For the same compound, the result in assay [5], in assay [6], in assay [7] and in assay [8] was inactive.

`Nc1c2c(nc3cc(NC(=O)c4ccc([N+](=O)[O-])cc4)ccc13)CCCC2`: the growth inhibition in assay [1] was 58% (active); in assay [4] it was 100% (active). In addition, the inhibition in assay [2] is 11%; in assay [3], -2%. In addition, the result in assay [5], in assay [6], in assay [7] and in assay [8] was inactive.

As to `Cc1cc(Nc2ccc(C)c(Cl)c2)n2ncnc2n1`, the growth inhibition is 91% (active) in assay [1] and 98% (active) in assay [4]. The values for the inhibition in assay [2] and in assay [3] were 6% and -1%, respectively. In addition, the outcome in assay [5], in assay [6], in assay [7] and in assay [8] was inactive.

On to `COc1ccc(S(=O)(=O)N2CCOCC2)cc1NC(=O)c1cc2ccccc2o1`, for which the growth inhibition was -1% in assay [1] and 93% (active) in assay [4]. The inhibition in assay [2] was 8%; in assay [3] it was -2%. Moreover, the result in assay [5], in assay [6], in assay [7] and in assay [8] was inactive.

As for `O=C(Nc1ccc(C(F)(F)F)cc1)c1cccc(S(=O)(=O)NC2CCN(CC3CCCCC3)CC2)c1`, the growth inhibition in assay [1] is 12%; in assay [4], 99% (active). Moreover, the inhibition was 18% in assay [2] and -3% in assay [3]. The result in assay [5], in assay [6], in assay [7] and in assay [8] was inactive.

For the compound `O=C(NC1CCCCC1)N(Cc1ccc(-c2cccc(CNCc3ccc4c(c3)OCO4)c2)cc1)C1CCN(Cc2ccccc2)CC1`, the growth inhibition in assay [1] is 72% (active); in assay [4], 101% (active). Also, the inhibition in assay [2] was 23%; in assay [3], 4%. The outcome in assay [5], in assay [6], in assay [7] and in assay [8] was inactive.

Turning to `CNC(=O)c1cnc(Nc2ccc(N3CCN(C)CC3)c(C)c2)nc1NC`, the growth inhibition in assay [1] is 38%; in assay [4] it was 97% (active). Moreover, the inhibition in assay [2] was 19%; in assay [3] it was -1%. The outcome in assay [5], in assay [6], in assay [7] and in assay [8] was inactive.

For the compound `CN(CCN)Cc1cccc(-c2cccc(-c3nc4ccc(C(F)(F)F)cc4[nH]3)c2)c1`, the growth inhibition in assay [1] is 98% (active); in assay [4] it was 99% (active). Besides, the inhibition is 22% in assay [2] and 0% in assay [3]. In addition, the result in assay [5], in assay [6], in assay [7] and in assay [8] was inactive.

For the compound `Nc1ccc2[nH]cc(C3CCN(CC4CCC(NC(=O)/C=C/c5ccccc5Cl)CC4)CC3)c2n1` (stereo not given), the growth inhibition in assay [1] is 45%; in assay [4], 100% (active). Also, the inhibition in assay [2] was 7%; in assay [3] it was -3%. Moreover, the outcome in assay [5], in assay [6], in assay [7] and in assay [8] was inactive.

For the compound `Cc1cc(C)c(CON2C(N)=NC(N)=NC2(C)C)cc1C`, the values for the growth inhibition in assay [1] and in assay [4] were 93% (active) and 92% (active), respectively. Also, the inhibition is 65% (active) in assay [2] and 2% in assay [3]. Further, the outcome in assay [5], in assay [6], in assay [7] and in assay [8] was inactive.

With `CO/C(=C\C=C\c1cc2cc(Cl)c(Cl)cc2[nH]1)C(=O)NCCCCN1CCN(c2ccccc2OC)CC1`, the growth inhibition in assay [1] was 96% (active); in assay [4], 100% (active). The inhibition in assay [2] was 55% (active); in assay [3], -1%. The result in assay [5], in assay [6], in assay [7] and in assay [8] was inactive.

For `Nc1nc(N)c2c(CCc3ccc(Cl)c(Cl)c3)cccc2n1`, the growth inhibition in assay [1] is 83% (active); in assay [4], 101% (active). Further, the inhibition in assay [2] was 51% (active); in assay [3], 6%. Also, the result in assay [5], in assay [6], in assay [7] and in assay [8] was inactive.

For `Oc1ccc(CCNc2nc(NCc3ccccc3-c3ccc(C(F)(F)F)cc3)nc(NC3CCNCC3)n2)cc1`, the growth inhibition in assay [1] is 2%; in assay [4] it was 97% (active). Moreover, the inhibition is 12% in assay [2] and 4% in assay [3]. Further, the result in assay [5], in assay [6], in assay [7] and in assay [8] was inactive.

On to `NC(N)=NC(=O)Nc1cc(Br)c(Cl)c(Br)c1`, for which the growth inhibition in assay [1] was 83% (active); in assay [4] it was 101% (active). Further, the inhibition is 0% in assay [2] and 4% in assay [3]. Further, the outcome in assay [5], in assay [6], in assay [7] and in assay [8] was inactive.

Regarding `COc1cc2nc(N3CCN(C(=O)c4ccco4)CC3)nc(NCc3ccccc3)c2cc1OC`, the growth inhibition in assay [1] is 99% (active); in assay [4] it was 101% (active). For the same compound, the inhibition in assay [2] was 16%; in assay [3], -5%. In addition, the outcome in assay [5], in assay [6], in assay [7] and in assay [8] was inactive.

For `COc1ccc2nccc([C@@H](O)CN3CCC(NC(=O)Cc4ccc(Br)c5ccccc45)CC3)c2c1`, the growth inhibition in assay [1] is 40%; in assay [4] it was 98% (active). The inhibition in assay [2] is 10%; in assay [3], -2%. Further, the outcome in assay [5], in assay [6], in assay [7] and in assay [8] was inactive.

On to `Cc1cc(N[C@@H](Cc2ccccc2)C(=O)NCCOc2ccccc2)nc(NCCc2ccccn2)n1`, for which the growth inhibition in assay [1] was 42%; in assay [4] it was 92% (active). For the same compound, the inhibition in assay [2] is 12%; in assay [3] it was -2%. The result in assay [5], in assay [6], in assay [7] and in assay [8] was inactive.
